Here are results for 15 compounds from PubChem BioAssay (NCI).

The structures appear in SMILES notation. Compounds without any hit were thinned out: in the full panel of roughly 83,000, 20% have a hit.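 Activity criterion: percent growth below 10, measured after cells in 96-well plates were exposed to a single compound concentration for 48 hours.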 Values without a mark were called inactive. The source made the active and inactive calls.

For this assay, the system named is MDA-MB-231 breast. As to the kind of experiment: NCI-60 one-dose screen, 48 h (100 = growth as untreated, 0 = no growth, -100 = all killed). The settings on record: 10 µM.
Regarding `COc1cc(Cl)cc(-c2nn(-c3cccc(NC(=O)Nc4ccc(Cl)c(Cl)c4)c3)cc2-c2ccncc2)c1`, the growth was -21% (active).

Consider `CC1=C(N2CCOCC2)C(N2CCOCC2)=C(C)C(=O)C1=O`, for which the growth was 115%.

Take `COc1cc(-c2nc(Nc3nc4ccccc4s3)[nH]c(=O)c2C#N)cc(OC)c1O`: the growth is 106%.

For the compound `COc1ccc(CN2CCC(N3CCCC3=O)c3cc(Cl)ccc32)cc1` (stereo not given), the growth is 123%.

Regarding `CC(=O)O[C@]1(C)CC[C@H]2[C@H](CNCCc3ccc(Cl)cc3)C(=O)O[C@@H]2C2=C(C)C(=O)C[C@H]21`, the growth was 90.5%.

For the compound `COc1ccc(-c2nn(-c3cccc(NC(=O)Nc4cc(C(F)(F)F)cc(C(F)(F)F)c4)c3)cc2-c2ccncc2)cc1Cl`, the growth was -63% (active).

Turning to `CN(CCc1ccccn1)c1ccccc1`, the growth is 105%.

Take `COc1ccc(N=C2C(=Nc3ccc(OC)cc3)N(c3ccc(N(C)C)cc3)C(=S)N2c2ccc(OC)cc2)cc1`: the growth was 90.2%.

`COc1cc2nc(Nc3cccc(NC(C)=O)c3)nc(N)c2cc1OC`: the growth is 86.9%.

On to `C#Cc1ccc(-n2c(/C=C/c3ccc(Cl)c(F)c3)nc3ncccc3c2=O)cc1`, for which the growth is -29.8% (active).

For `COc1cccc(Cn2c(-c3nonc3N)nc3ccccc32)c1`, the growth is 27.7%.

Take `c1ccc([I+]c2ccccc2)cc1`: the growth is 87.6%.

`O=C(c1cccs1)c1ccccc1Cc1ccccc1`: the growth is 88.6%.

As to `COc1ccc(-c2ccc(-c3ccc(C(=N)N)cn3)o2)cc1`, the growth was 47.4%.

Regarding `Nc1c(C(=O)Nc2cccc3ccccc23)sc2nc3c(cc12)C(=O)CCC3`, the growth is 8.28% (active).
